In PubChem BioAssay (NCI):
Compounds without any hit were thinned out: in the full panel of roughly 83,000, 20% have a hit.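 Compound tested at a single concentration for 48 hours in 96-well plates; a percent growth value below 10 was scored as active.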 Activity calls are given as the source filed them.

Test system: MDA-MB-468 breast
Assay: NCI-60 one-dose screen, 48 h (100 = growth as untreated, 0 = no growth, -100 = all killed)
Details: 10 µM unless noted

Structure (SMILES)	growth
COc1ccc(OC)c(Nc2nnc(-c3ccc(O)c(OC)c3)o2)c1	71.7% (inactive)
COc1cc(-c2nc(/C=C3/C(=O)Nc4ccccc43)c3ccccn23)cc(OC)c1OC	87.9% (inactive)
CCCCn1c(=O)[nH]c2c(c1=O)C(c1ccc(Cl)cc1)c1c([nH]c(=O)n(CCCC)c1=O)N2	108% (inactive)
CCOc1ccccc1/C=N\Nc1ccc(S(=O)(=O)c2ccc(N/N=C/c3ccccc3OCC)cc2)cc1	96.8% (inactive)
COc1ccc2nc(-c3ccc(Cl)cc3)cc(-c3nnc(SCC(=O)Nc4ccc(C(C)=O)cc4)n3-c3ccccc3)c2c1	91.2% (inactive)
N#Cc1ccc(N2Cc3ccccc3OC3=C2C(=O)c2c(O)ccc(O)c2C3=O)cc1	-18.8% (active)
Cc1ccc(S(=O)(=O)NCCCNc2nccc(-c3[nH]c(-c4ccccc4)nc3-c3ccc(F)c(O)c3)n2)cc1	33.9% (inactive)
CCc1cc(C)cc(O)c1	94.7% (inactive)
O=C1c2cccc3cccc(c23)C(=O)N1Nc1nc(NC2CCCCC2)nc(N2CCOCC2)n1	114% (inactive)
CCCCn1c(=O)c2c(nc(NCCc3ccc(O)c(O)c3)n2CCC)n(CCCC)c1=O	82.2% (inactive)
O=[N+]([O-])/C(=C\c1ccco1)c1ccccc1Cl	55.7% (inactive)
O=C(Nc1ccc(F)cc1)c1cc(-c2ccc(F)cc2F)ccc1O	-7.21% (active)
CNc1ncc(-c2ccc(C(F)(F)F)cc2)c(NC2CCCCCC2)n1	74.9% (inactive)
CNCCCNc1nc2ccccc2c2c(=O)c3cc(F)ccc3sc12	-57.3% (active)
O=C(O)CC1Cc2ccccc2C1C(=O)O (stereo not given)	106% (inactive)
COc1cc2c(Nc3ccc(S(N)(=O)=O)cc3)ncnc2c(OC)c1OC	84% (inactive)
O=C(Nc1ccncc1)C(=O)c1cn(S(=O)(=O)c2cccc(F)c2)c2ccccc12	12% (inactive)
COc1cc(-c2nc(SCCC(C)C)nc(Nc3ccc(F)cc3)c2C#N)cc(OC)c1OC	96.8% (inactive)
O=C(/C=C/c1sc(Cl)nc1Cl)c1ccccc1	55.3% (inactive)
Oc1ccc(-c2nn(-c3ccccc3)cc2-c2nc3ccccc3s2)cc1	90.1% (inactive)

Structure (SMILES)	growth
COc1cc2c3c(n(CCCNC4CCCCC4)c(=O)c2cc1OC)-c1cc2c(cc1C3=O)OCO2	78.8% (inactive)
Cc1ccc2c(=O)cc(C(=O)Nc3sc4c(c3C(=O)NCc3cccnc3)CCCC4)oc2c1C	109% (inactive)
COC(=O)C[Se]C(=O)Cc1c(C)n(C(=O)c2ccc(Cl)cc2)c2ccc(OC)cc12	-18.4% (active)
CC(C)CC(=O)C(CCc1ccccn1)C(C)C (stereo not given)	109% (inactive)
CCCCCCCCCCN(CCCCCCCCCC)CC(=O)c1ccc2cc(Br)c3ccccc3c2c1	100% (inactive)
O=[N+]([O-])c1ccc2c(c1)Cc1ccccc1-2	84.1% (inactive)
N#Cc1c(N)n2c(nc1=Nc1ccc([N+](=O)[O-])cc1)sc1cc(Cl)ccc12	79.5% (inactive)
C#C[C@H](O)/C=C/CCCCCCC#C[C@H](O)CC[C@@H](O)C#CCCCCCC/C=C/[C@@H](O)C#C	97.6% (inactive)
Nc1nc(N)c2c(n1)NC(c1ccc3c(c1)OCO3)CC(c1cccc(Nc3ccncc3)c1)=N2 (stereo not given)	62.7% (inactive)
c1cc(C2CCCCC2)ccc1-c1cnc2nonc2n1	2.69% (active)
Cn1cc(-c2ccc3cc(-c4ccc(CC(=O)Nc5cc(C(C)(C)C)on5)cc4)cnc3c2)cn1	30.7% (inactive)
Cc1cccc(C(=O)O)n1	111% (inactive)
O=C(O)CC1CCN(c2ccc3nnc(Cl)n3n2)CC1	101% (inactive)
O=C(/C=C/c1ccccc1)Nc1ncc(Cc2ccccc2Cl)s1	8.79% (active)
Cc1ccc(NC(=O)c2ccc(CN3CCN(C)CC3)c(C(F)(F)F)c2)cc1Oc1ccc(-c2[nH]nc3ncnc(N)c23)cc1	117% (inactive)
O=C1/C(=C/c2ccc(O)cc2)Cc2ccc(Cl)cc21	65% (inactive)
OCc1cccc(F)c1	68.9% (inactive)
O=C(N=Nc1c(O)[nH]c2ccccc12)Nc1ccccc1Cl	11.5% (inactive)
Fc1cc(F)cc(NNC(=S)c2ccccc2)c1	43.5% (inactive)
NCCNc1nc2ccc(F)cc2c2c(=O)c3cc(F)ccc3sc12	45.3% (inactive)
